About 3,500 (6%) of roughly 58,000 sequences were called active. Rule as the data show it: active = GI50 up to about 1.1 µM and inactive = higher. Only a sample is shown. Measured potencies and affinities stand elsewhere.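 1) Cells in 96-well plates. 2) Compound, 48 h, 5 concentrations. 3) Linear interpolation between surrounding doses. 4) Unreached endpoint = highest concentration. The concentration for 50% growth inhibition is given as GI50.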
These substances were tested on SN12C (assay: NCI tumour cell line growth inhibition, 48 h).

Substance	GI50 [µM]
[Bis(aminomethyl)pentamethylenesilane]dichloropaltinum(II), CHEMBL2146202	1.87
[Bis(aminomethyl)pentamethylenesilane]tetrachloropaltinum(IV), CHEMBL2146204	2
[Bis(aminomethyl)tetramethylenesilane]tetrachloropaltinum(IV), CHEMBL2146189	2.64
cis-Bis[[(trimethylsilyl)methyl]amino]tetrachloroplatinum(IV), CHEMBL2146191	13.1
[Bis(aminomethyl)dimethylsilane]tetrachloroplatinum(IV), CHEMBL2146190	8.45
[Bis(aminomethyl)tetramethylenesilane]dichloropaltinum(II), CHEMBL2146205	23.9
mu-(1,7-nanodiamine-N,N')bis-(cis-aminedichloroplatimum (II)), CHEMBL2146215	0.387
[Bis(aminomethyl)dimethylsilane]dichloroplatinum (II), CHEMBL2146201	32.4
[Bis(aminomethyl)diethylsilane]tetrachloroplatinum(IV), CHEMBL2146203	2.34
[Bis(aminomethyl)ethylmethylsilane]tetrachloroplatinum(IV), CHEMBL2146192	4.25
CISPLATIN, CHEMBL11359	4.83

From ChEMBL document CHEMBL1201862, “PubChem BioAssay data set” (2004)
